Compound activity (PubChem BioAssay)
HP1b binding inh = HTS for Inhibitors of HP1-beta Chromodomain Interactions with Methylated Histone Tails | hit rate 0.56% among 390,000 | Potency, µM (highest dose often 114 µM), for inactives: at the top dose activity change, negative = inhibition, actives largely listed as inhibitors | AlphaScreen HP1-beta / biotin-H3K9me3 peptide binding | Chromobox protein homolog 1 (Homo sapiens), P83916 | AID 540317, 2011; also: nearly all actives have a fitted effect of over 70% in size
Target sequence (P83916 whole entry, looked up): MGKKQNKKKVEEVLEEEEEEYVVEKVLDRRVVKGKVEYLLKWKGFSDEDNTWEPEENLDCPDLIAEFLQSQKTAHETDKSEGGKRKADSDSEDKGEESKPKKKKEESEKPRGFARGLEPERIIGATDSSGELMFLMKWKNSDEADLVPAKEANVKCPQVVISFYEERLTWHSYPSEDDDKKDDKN
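HP1-beta protein (50 nM final) preincubated 30 min at room temperature with biotinylated H3(1-18)K9me3 peptide (50 nM) in PBS pH 7.4, 0.01% Tween-20, then compound added for 30 min. AlphaScreen streptavidin donor/nickel chelate acceptor beads (10 ug/mL final), 30 min dark, luminescence read.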
BAZ2B inh = qHTS Assay for Inhibitors of BAZ2B; Bromodomain adjacent to zinc finger domain protein 2B (Homo sapiens), Q9UIF8; AlphaScreen BAZ2B-H3K14Ac peptide displacement; Potency, µM (doses to about 114 µM), without a hit: at the highest dose activity change, negative = inhibition, hits mostly inhibitors; hit rate 4.4% among 360,000; AID 504333, 2011; also: % is scaled to controls: 0 for no effect and ±100 for the full control effect; nearly all actives have a fitted effect of over 60% in size
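BAZ2B 50 nM plus b-H3(5-23)K14Ac 50 nM, PBS pH 7.4/0.01% Tween-20, 30 min RT; compound added (max 110 uM), 30 min RT; streptavidin donor/Ni-chelate acceptor beads 10 ug/mL final, 20 min dark; AlphaScreen read.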
TDP1 inh = qHTS Assay for Inhibitors of Tyrosyl-DNA Phosphodiesterase (TDP1); Tyrosyl-DNA phosphodiesterase 1 (Homo sapiens), Q9NUW8; recombinant TDP1, AlphaScreen DNA substrate cleavage; Potency, µM (series often up to 130 µM), for inactives: top-dose activity change, negative = inhibition, actives largely listed as inhibitors; hit rate 0.28% among 350,000; also: % is scaled to controls: 0 for no effect and ±100 for the full control effect; nearly all actives have a fitted effect of over 40% in size
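Signal: AlphaScreen proximity between streptavidin donor and anti-FITC acceptor beads on intact substrate. Reaction: Tdp1 1 nM, substrate 15 nM final, 5 min RT after 15 min compound preincubation.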
JMJD2A Tudor = qHTS Assay for Inhibitors of JMJD2A-Tudor Domain | Lysine-specific demethylase 4A (Homo sapiens), O75164 | AlphaScreen JMJD2A-Tudor / H3K4me3 peptide binding | Potency, µM (top dose mostly 114 µM), for inactives: at the highest dose activity change, negative = inhibition, most hits filed as inhibitors | hit rate 4.4% among 390,000 | AID 504339, 2011; also: % is scaled to controls: 0 for no effect and ±100 for the full control effect; nearly all actives have a fitted effect of over 50% in size
Sfp PPTase inh = qHTS Assay for Inhibitors of Bacillus subtilis Sfp phosphopantetheinyl transferase (PPTase). Biochemical Sfp PPTase activity, qHTS. Potency, µM, for inactives: largest response in the series, negative = inhibition, actives largely listed as inhibitors. hit rate 3.5% among 310,000. AID 1490, 2009;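 also: the enzyme is Sfp with the accession as filed and its product quenches rhodamine fluorescence; 0% = enzyme reaction without inhibitor and -100% = no enzyme wells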
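Fluorescence-quenching assay: 15 nM Sfp-PPTase preincubated 15 min at room temperature with compound, then 5 uM rhodamine-CoA and 12.5 uM BHQ-2-labelled YbbR peptide added. Fluorescence (ex 525/em 598 nm) read at start and after 30 min; difference gives rate.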
G9a inh = qHTS Assay for Inhibitors of Histone Lysine Methyltransferase G9a; hit rate 8.8% among 350,000; G9a H3K9 monomethylation, AlphaScreen, 2 h; Potency, µM (series often up to 102 µM), inactives show at the highest dose activity, negative = inhibition, most hits filed as inhibitors; Histone-lysine N-methyltransferase EHMT2 (Homo sapiens), Q96KQ7; also: % is scaled to controls: 0 for no effect and ±100 for the full control effect; nearly all actives have a fitted effect of over 75% in size
Target sequence (Q96KQ7 913-1193 limits assumed): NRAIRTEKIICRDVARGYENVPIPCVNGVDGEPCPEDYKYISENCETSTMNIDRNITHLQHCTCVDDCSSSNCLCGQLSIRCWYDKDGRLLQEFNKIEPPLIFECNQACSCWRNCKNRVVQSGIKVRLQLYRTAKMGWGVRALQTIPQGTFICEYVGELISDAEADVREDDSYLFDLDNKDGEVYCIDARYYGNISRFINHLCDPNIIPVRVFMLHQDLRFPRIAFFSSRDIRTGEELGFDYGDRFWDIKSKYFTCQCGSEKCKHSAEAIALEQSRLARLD
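Using a bead-based AlphaScreen, monomethylated H3K9 product from 2 h room-temperature reactions (G9a 20 nM, peptide 500 nM, SAM 20 uM) was detected with 0.5 ug/mL rabbit anti-H3K9me1 antibody.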
Active calls of the source: *; [ ] = another dose, or the depositor's remark. An excerpt weighted towards active compounds, which were near 12% of everything screened. Calls follow the shape of the dose curve; as a rule, active = well fitted curve in the direction sought with a large enough effect; inconclusive = small, poorly fitted or top-dose-only effect, or another doubt; inactive = no such curve, though single readings can be large; an effect the other way counts as inactive or inconclusive. Potency is read from the fitted curve at half-maximal effect.

Screening Cc1ccc(CNC(=O)CCn2cc(-c3ccc(F)cc3)nc2-c2ccncc2)cc1 returned HP1b binding inh 12.0%, BAZ2B inh -13.0%, TDP1 inh 5.6%, JMJD2A Tudor -28.9% and G9a inh -4.3%[2.33 µM].
Screening CC(=O)N1CCc2[nH]c3ccccc3c2C1 returned HP1b binding inh -0.2%, BAZ2B inh -36.2%, TDP1 inh 1.0%, JMJD2A Tudor -9.8%, Sfp PPTase inh 13.2% and G9a inh -38.5%.
For O=C(CSc1ccc2c(c1)OCCO2)N1CCN(c2ccccc2O)CC1 the results were HP1b binding inh 9.7%, BAZ2B inh -24.7%, TDP1 inh -1.1%[0.505 µM], JMJD2A Tudor -25.3% and G9a inh 50.1µM*.
Screening Cc1cc(C)c2nc(-c3ccccn3)cc(C(=O)NCCc3ccc(S(N)(=O)=O)cc3)c2c1 returned HP1b binding inh 14.9%, BAZ2B inh 9.4%, TDP1 inh -2.7%, JMJD2A Tudor -16.8%, Sfp PPTase inh 28.2µM* and G9a inh 35.5µM*.
For Fc1ccc(C2=NNC(=NCc3ccccc3)SC2)cc1F the results were HP1b binding inh -1.7%, BAZ2B inh inconclusive, TDP1 inh 6.1%, JMJD2A Tudor inconclusive, Sfp PPTase inh inconclusive and G9a inh inconclusive.
CCOC(=O)c1cc(C#N)c(N2CCN(c3ccc(OC)cc3)CC2)[nH]c1=O was read as HP1b binding inh 4.5%, BAZ2B inh inconclusive, TDP1 inh 1.2%, JMJD2A Tudor -26.9%, Sfp PPTase inh 5.4% and G9a inh 5.01µM*.
For Cn1c(SCC(=O)c2ccccc2)nnc1C1CC1 the results were HP1b binding inh -11.8%, BAZ2B inh -2.8%, TDP1 inh -1.0%, JMJD2A Tudor 9.2%[11.4 µM], Sfp PPTase inh 56.2µM* and G9a inh 39.8µM*.
`CC(=O)Nc1ccc(S(=O)(=O)NCc2ccc3[nH]c(C)cc3c2)cc1` gave HP1b binding inh -18.1%, BAZ2B inh -33.9%, TDP1 inh 6.5%, JMJD2A Tudor inconclusive, Sfp PPTase inh 1.9% and G9a inh -8.9%[59 µM].
Cc1cc(C(=O)Nc2ncn[nH]2)ccc1[N+](=O)[O-] was read as HP1b binding inh 53.5%, BAZ2B inh 50.1µM*, TDP1 inh 2.7%, JMJD2A Tudor -24.5%, Sfp PPTase inh -0.3% and G9a inh -6.7%[59 µM].
For Cn1cccc1/C=N/N1CCN(Cc2ccccc2Cl)CC1 the results were HP1b binding inh inconclusive, BAZ2B inh 35.5µM*, JMJD2A Tudor 50.1µM*, Sfp PPTase inh 56.2µM* and G9a inh 28.2µM*.
O=C1CC(Sc2nnc(-c3ccccc3O)o2)C(=O)N1c1ccccc1 (stereo unspecified) was read as HP1b binding inh 4.9%, BAZ2B inh inconclusive, TDP1 inh 4.0%, JMJD2A Tudor inconclusive, Sfp PPTase inh 56.2µM* and G9a inh 7.94µM*.
CC1C/C(=C/c2cccs2)C(=O)/C(=C/c2cccs2)C1 (stereo unspecified) was read as HP1b binding inh inconclusive, BAZ2B inh inconclusive, TDP1 inh 5.3%, JMJD2A Tudor inconclusive, Sfp PPTase inh -4.9% and G9a inh 35.5µM*.
Screening O=C(CSc1ccc2nnc(-c3ccccc3)n2n1)NCc1ccc2c(c1)OCO2 returned HP1b binding inh 76.4%, BAZ2B inh 5.8%, TDP1 inh 1.1%, JMJD2A Tudor -2.1%, Sfp PPTase inh 6.8% and G9a inh 2.7%[59 µM].
`O=S(=O)(c1ccccc1)c1nc(-c2ccco2)oc1Nc1ccccc1` gave HP1b binding inh -5.7%, BAZ2B inh inconclusive, TDP1 inh 2.2%, JMJD2A Tudor -0.7%, Sfp PPTase inh 3.2% and G9a inh 7.94µM*.
Screening Brc1ccc(-c2csc(N3CCOCC3)n2)cc1 returned HP1b binding inh 24.4%, BAZ2B inh -23.7%, TDP1 inh 0.1%, JMJD2A Tudor -13.6%, Sfp PPTase inh -12.6% and G9a inh inconclusive.
For O=C1CCCN1c1ccc(C(=O)N(Cc2nnc(-c3ccc(Cl)cc3)o2)C2CC2)cc1 the results were HP1b binding inh 28.3%, BAZ2B inh 12.0%, TDP1 inh -6.9%, JMJD2A Tudor -19.2% and G9a inh -24.9%.
Screening O=[N+]([O-])c1ccc(Cl)c(/C=N/N2CCN(Cc3ccc(Cl)cc3)CC2)c1 returned HP1b binding inh 23.3%, BAZ2B inh 22.4µM*, TDP1 inh 8.6%, JMJD2A Tudor 23.2%, Sfp PPTase inh -2.8% and G9a inh 10µM*.
Screening CCOC(=O)N1CCC(NC(=O)C2CCN(C(=O)c3cc4oc(C)cc4n3Cc3c(F)cccc3Cl)CC2)CC1 returned HP1b binding inh -8.2%, BAZ2B inh inconclusive, TDP1 inh 3.1%, JMJD2A Tudor inconclusive, Sfp PPTase inh 20µM* and G9a inh 35.5µM*.
For O=C1C(=C2SCCCS2)CC/C1=C\c1ccc(F)cc1 the results were HP1b binding inh 21.4%, BAZ2B inh -0.6%, TDP1 inh 3.2%, JMJD2A Tudor -23.3%, Sfp PPTase inh 25.0% and G9a inh 21.1%.
COc1ccccc1NC(=O)Cn1nc(-c2ccc(Cl)cc2)c2ccccc2c1=O was read as HP1b binding inh 26.3%, BAZ2B inh 4.8%, TDP1 inh 7.5%, JMJD2A Tudor 0.3%, Sfp PPTase inh inconclusive and G9a inh 10µM*.
`COc1cc(C)c(NC(=S)Nc2ccc(C)c(Cl)c2)cc1OC` gave HP1b binding inh inconclusive, BAZ2B inh -37.1%, TDP1 inh 4.5%, JMJD2A Tudor -32.1%, Sfp PPTase inh -43.9% and G9a inh inconclusive.
